# Activity calls are given as the source filed them.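 The calls were made as follows, unless noted: active = mean z-score across replicates of 1.96 or higher in either the MELAS or the Rieske mutant cell line; inactive = the rest.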
# Columns and labels:
# [1] = sensitizers of A549 cells to miR-34 induction, primary screen, imaging, A549 dox-inducible miR-34, nuclei and caspase counts (AID 1347080;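 active = compounds whose cell count with miR-34 switched on is under 0.7 times the count with it off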); conditions: A549 miR-34 inducible, Hoechst nuclei count, 48 h
# [2] = survival rescue of mitochondrial mutant cells in low glucose, primary screen, MELAS cybrids, Rieske KO mouse fibroblasts, CellTiter-Glo (AID 1508586);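 also: z relative to plate mean and SD of compound and empty wells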
# [3] = stronger effect = lower value, cell number ratio, induced over uninduced
# [4] = measured here: relative caspase fold change +Dox/-Dox
# [5] = measured here: total cells with miR-34 induction, stronger effect = lower value
# [6] = measured here: total cells without miR-34 induction
# [7] = MELAS cybrid survival, CellTiter-Glo 48 h, stronger effect = higher value
# [8] = Rieske KO mouse fibroblast survival, CellTiter-Glo 72 h
# Also: test concentration not given here.
SMILES,"fold change [1, 3]","fold change [1, 4]","cell count [1, 5]","cell count [1, 6]","z-score [2, 7]","z-score [2, 8]"
CC1(C)S[C@@H]2C(NC(=O)C(N)c3ccc(O)cc3)C(=O)N2C1C(=O)O (stereo partly drawn),0.958 (inactive),0.664,9670,10100,-0.365 (inactive),0.721
NC(=O)NN=Cc1ccc([N+](=O)[O-])o1,0.88 (inactive),0.871,7280,8270,-0.0834 (inactive),-0.616
CC(OC1OCCN(Cc2n[nH]c(=O)[nH]2)C1c1ccc(F)cc1)c1cc(C(F)(F)F)cc(C(F)(F)F)c1 (stereo not drawn),0.911 (inactive),3.19,7240,7950,1.33 (inactive),-2.44
COC(=O)C1C(O)CC[C@H]2CN3CCc4c([nH]c5ccccc45)[C@@H]3C[C@H]12 (stereo partly drawn),0.892 (inactive),0.762,8840,9910,-0.303 (inactive),0.721
CN(C)C(=O)C(O)C(Cc1ccccc1)NC(=O)c1cc2cc(Cl)ccc2[nH]1 (stereo not drawn),0.959 (inactive),0.88,8860,9230,-0.337 (inactive),0.715
CCC1OC(=O)C(C)C(OC2C[C@@](C)(OC)C(O)C(C)O2)C(C)C(OC2OC(C)CC(N(C)C)C2O)[C@](C)(O)CC(C)C(=NOCOCCOC)C(C)C(O)[C@]1(C)O (stereo partly drawn),0.909 (inactive),0.933,9240,10200,-0.34 (inactive),0.815
C=CCc1ccc(O)c(-c2cc(CC=C)ccc2O)c1,0.923 (inactive),0.657,7490,8120,0.173 (inactive),-0.0672
CON=C(C(=O)NC1C(=O)N2C(C(=O)OCOC(=O)C(C)(C)C)=C(C=Cc3scnc3C)CS[C@H]12)c1csc(N)n1 (stereo partly drawn),0.852 (inactive),0.561,7580,8900,-0.26 (inactive),0.818
CCOc1nc2cccc(C(=O)O)c2n1Cc1ccc(-c2ccccc2-c2noc(=O)[nH]2)cc1,0.988 (inactive),0.55,8580,8680,-0.267 (inactive),-0.0268
CC1=C(CC(=O)O)c2cc(F)ccc2C1=Cc1ccc(S(C)=O)cc1 (stereo not drawn),0.878 (inactive),0.667,7920,9010,-0.193 (inactive),0.691
C[C@]12CC[C@H]3c4ccc(O)cc4CC[C@H]3[C@@H]1CCC2OC(=O)CCC1CCCC1 (stereo partly drawn),0.984 (inactive),0.876,8050,8180,-0.17 (inactive),-0.155
CC#C[C@@]1(O)CC[C@H]2[C@@H]3CCC4=CC(=O)CCC4=C3C(c3ccc(N(C)C)cc3)C[C@@]21C (stereo partly drawn),0.891 (inactive),1.53,6640,7460,-0.469 (inactive),0.644
Cc1nc(C#Cc2ccnc(Cl)c2)c(C)n1-c1ccc(OC(F)(F)F)cc1,1.01 (inactive),0.784,6890,6830,-0.149 (inactive),0.0252
CCN1C(=CC(C)=O)Sc2ccc(OC)cc21,0.889 (inactive),0.354,6850,7700,0.342 (inactive),1.67
COC(=O)C1C(OC)C(OC(=O)c2cc(OC)c(OC)c(OC)c2)C[C@@H]2CN3CCc4c([nH]c5cc(OC)ccc45)[C@H]3C[C@H]12 (stereo partly drawn),0.925 (inactive),0.845,7190,7770,-0.484 (inactive),0.995
O=C(NCCO)c1cccc(-c2cc(Nc3ccc(OC(F)(F)F)cc3)ncn2)c1,0.847 (inactive),0.626,7400,8740,-0.469 (inactive),0.943
S=C=Nc1cccc(NC(=S)NCCCCNC(=S)Nc2cccc(N=C=S)c2)c1,0.972 (inactive),0.614,7440,7650,-0.615 (inactive),0.0526
C=C(C)C1CC[C@]2(C(=O)O)CC[C@]3(C)[C@H](CC[C@@H]4[C@@]5(C)CCC(O)C(C)(C)[C@@H]5CC[C@]43C)[C@@H]12 (stereo partly drawn),0.87 (inactive),0.918,6780,7790,-0.0804 (inactive),-0.141
CCc1c(Cl)c(O)c(Cl)c(O)c1C(=O)OC1C(C)OC(OCC2=CC=CCC(O)C(C)=CC(CC)C(O[C@@H]3OC(C)(C)C(OC(=O)C(C)C)C(O)C3O)C(C)=CC(C)=CC[C@H](C(C)O)OC2=O)C(OC)C1O (stereo partly drawn),0.841 (inactive),0.698,6980,8290,-0.301 (inactive),-0.0909
CCOC(=O)C1=C(N)Oc2ccc(Br)cc2[C@H]1C(C#N)C(=O)OCC (stereo partly drawn),0.989 (inactive),0.887,5900,5960,-0.334 (inactive),0.811
C[C@]12CC[C@H]3c4ccc(O)cc4CC[C@H]3[C@@H]1CCC2O (stereo partly drawn),0.784 (inactive),0.957,6520,8310,-0.389 (inactive),-0.286
CC1C(NC(=O)C(=NOC(C)(C)C(=O)O)c2csc(N)n2)C(=O)N1S(=O)(=O)O (stereo not drawn),0.929 (inactive),0.823,7110,7650,-0.398 (inactive),0.579
COc1ccc(CCc2nc3cc(-c4c(C)noc4C)ccc3n2CC(C)N2CCOCC2)cc1Cl (stereo not drawn),0.88 (inactive),0.277,7240,8230,-0.0999 (inactive),-1.46
